Each structure is given as a SMILES string. Hit rate of the full screen: of about 330,000 compounds, about 7,300 (2.2%) were called active.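 Rule for the calls: active = inhibition of at least 40%; inactive = the rest.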 What follows is part of a selection rich in actives, with near analogues and random picks from the rest.

The nature of the assay: growth inhibition of tim10-1 ts yeast – luminescence, uHTS, primary screen (AID 463190).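 Note: mutant grown at 25 °C; 0% = DMSO wells with yeast and 100% = wells holding no yeast.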 The settings on record: S. cerevisiae tim10-1 ts strain growth, BacTiter-Glo, 24 h; at 20 µM; stronger effect = higher value.
For the molecule `COCCn1cnc2c1c(=O)n(CC(=O)NN)c(=O)n2Cc1ccccc1`, the inhibition is 10.9% (inactive).
Take `COc1cccc(C(=O)Oc2cc(C)[nH]c(=O)c2[N+](=O)[O-])c1`: the inhibition is -4.85% (inactive).
Turning to `Cc1ccc(S(=O)(=O)N(CC(O)CN2CCCCC2)c2cccc([N+](=O)[O-])c2)cc1` (centres undefined), the inhibition was -38.7% (inactive).
Regarding `COc1ccc2nc(NC(=O)[C@@H]3CCCN3C(=O)c3cccs3)sc2c1`, the inhibition is 45.4% (active).
The result for `Cc1ccccc1Nc1nc(-c2cccnc2)cs1` reads -3.25% (inactive); that for `CCOC(=O)NNc1cc(C(F)(F)F)ccn1`, -3.69% (inactive); that for `NS(=O)(=O)c1ccc(CCNC(=O)c2ccc([N+](=O)[O-])cc2[N+](=O)[O-])cc1`, 2.98% (inactive).
In the case of `CC(=O)Nc1ccc(S(=O)(=O)Nc2ccc(N3CCCCC3)cc2)cc1`, the inhibition is 3.03% (inactive).
For the molecule `Cc1cccc(Nc2nc(-c3ccccc3)cs2)n1`, the inhibition is -40.5% (inactive).
As to `O=C(Cn1nc(Cc2cccnc2)c2ccccc2c1=O)NCC1COc2ccccc2O1` (centres undefined), the inhibition was 14.3% (inactive).
Regarding `COc1ccc(C(C[N+](=O)[O-])n2nc(C)cc2C)cc1` (centres undefined), the inhibition is 43.3% (active).
Consider `O=c1oc(-c2ccccc2NS(=O)(=O)c2ccc(Cl)cc2)nc2ccccc12`, for which the inhibition is 39.6% (inactive).
In the case of `CN1CCN(S(=O)(=O)c2ccc(N3CCN(S(=O)(=O)c4cccs4)CC3)nc2)CC1`, the inhibition is -3.27% (inactive).
On to `CCOC(=O)/C=C/CN(C(=O)OC(C)(C)C)S(=O)(=O)N1CC=CC1`, for which the inhibition is 17.9% (inactive).
As for `O=C(/C=C/c1ccc(Cl)cc1Cl)NCc1ccco1`, the inhibition was 41.9% (active).
As for `Cc1ccc(C)c(N2CCN(S(=O)(=O)c3c(C)[nH]c(C)c3C(=O)N3CCCC3)CC2)c1`, the inhibition is -8.05% (inactive).
As to `O=C(COC(=O)C1CCCCC1)Nc1ccc([N+](=O)[O-])cc1`, the inhibition is 13.8% (inactive).
Under `COc1ccc(-c2oc3ncnc(NCCCO)c3c2-c2ccc(OC)cc2)cc1` stands 9.86% (inactive); under `CCOC(=O)C1(S(=O)(=O)c2ccccc2)CCN(Cc2ccccc2)CC1`, 41.1% (active); under `O=C(COC(=O)Cc1ccc([N+](=O)[O-])cc1)NC1CCCCCC1`, 13.1% (inactive).
As for `CCOC(=O)C(=Cc1ccccc1OC)C(=O)OCC`, the inhibition was 49.6% (active).
The result for `Cc1ccc(-c2ccc(=O)n(CC(=O)NCCCN3CCCCC3)n2)cc1` reads -3.38% (inactive); that for `S=C(Nc1cccc(Cl)c1)Nc1ccc2c(c1)OCCO2`, 32.9% (inactive); that for `Nc1c(C(=O)O)cnn1-c1ccccc1`, 2.2% (inactive).
As for `Cc1nc(-c2ccc(Cl)cc2)sc1C(=O)NN`, the inhibition was -3.83% (inactive).
In the case of `COc1ccc(C(=O)/C=C/c2ccc(-c3ccccc3)cc2)cc1CSCC(=O)O`, the inhibition is 41.5% (active).
Under `CC1CCCCC1NC(=O)NC(=O)COC(=O)C1=NN(c2ccccc2)C(=O)CC1` (centres undefined) stands -2.21% (inactive); under `CCCCN=C1C([N+](=O)[O-])=CC=C2C1=NC1(CCCCC1)N2O`, 9% (inactive).
With `COC(=O)Cc1ccc(NC(=S)NCc2ccccc2)cc1`, the inhibition was 21.8% (inactive).
Regarding `CCCCCCCC(=O)NC(Nc1ccccc1OC)C(Cl)(Cl)Cl` (centres undefined), the inhibition is -1.41% (inactive).
With `Cc1cc(Nc2ccccc2)n(C(=O)c2ccc(N)cc2)n1`, the inhibition is 50.1% (active).
For the molecule `CC1CCN(C(=O)c2ccc(CSc3ccc(Cl)cc3)cc2)CC1`, the inhibition was 24.5% (inactive).
Under `CCCC(NCC(=O)Nc1ccccc1C(=O)NC1CC1)c1ccccc1` (centres undefined) stands 11.8% (inactive); under `NS(=O)(=O)c1cc2c(cc1Cl)NC(C(Cl)Cl)NS2(=O)=O` (centres undefined), 0.045% (inactive).
With `COc1ccc(C(=O)Nc2ccc(-n3nncc3C(C)(C)C)cc2)cc1`, the inhibition is 44% (active).
`NC(=O)c1ccc(Nc2ccc3nonc3c2[N+](=O)[O-])cc1`: the inhibition was -0.57% (inactive).
As for `CN(C)CCCN(C(=O)c1ccc(S(=O)(=O)N2CCCCCC2)cc1)c1nc2ccc(Br)cc2s1`, the inhibition is 26.2% (inactive).
`O=C(CSc1nc(Nc2ccccc2)nc(N2CCOCC2)n1)Nc1cc(Cl)ccc1O`: the inhibition was -0.275% (inactive).
`COc1ccc(NC(=S)N2N=CCC2c2ccccc2)cc1` (centres undefined): the inhibition is 40.3% (active).
Under `CCC1(CC)Cc2ccccc2-c2nc(CCl)[nH]c(=O)c21` stands 27.6% (inactive).
`CCN(C(=O)Cc1c(C(=O)O)n(CC)c2ccccc12)c1ccccc1C`: the inhibition is 19.7% (inactive).
In the case of `O=C(CN1CCCCCC1)NCCN1C(=O)S/C(=C\c2ccccc2Cl)C1=O`, the inhibition is 12.4% (inactive).
As for `CCOc1ccc(C(C)C)cc1S(=O)(=O)n1nc(C)cc1C`, the inhibition is 36.6% (inactive).
For the molecule `c1ccc(-c2cc(-c3ccccc3)[nH]n2)cc1`, the inhibition is 7% (inactive).
For `CCC(=O)Nc1nnc(S(=O)(=O)N(CC(C)C)c2ccccc2)s1`, the inhibition was -0.846% (inactive).
In the case of `O=C(NCCc1ccccc1)C1CCC(Cn2c(=O)c3ccccc3n(Cc3cccnc3)c2=O)CC1` (centres undefined), the inhibition is 15.4% (inactive).
Regarding `CC(Nc1nc(C(F)(F)F)nc2ccccc12)c1cccs1` (centres undefined), the inhibition was 42.6% (active).
As to `O=C(N/N=C1\CCSC1)c1cc(Cl)ccc1O`, the inhibition is -11.5% (inactive).
`Fc1ccccc1/C=N/n1c(-c2cccnc2)n[nH]c1=S`: the inhibition was -14.4% (inactive).
Take `Cc1ccc(S(=O)(=O)NCCC(c2ccccc2)c2ccccc2)cc1C(=O)O`: the inhibition was 25.2% (inactive).
For the molecule `Cc1sc2ncnc(SCC(=O)Nc3ccc(CN4CCCC4)cc3)c2c1C`, the inhibition is 46.3% (active).
For `O=S(=O)(NC1CCCCC1N1CCN(c2ccccc2F)CC1)c1ccccc1` (centres undefined), the inhibition is 21.7% (inactive).
The result for `COC(=O)c1c(-c2ccsc2)oc2ccc(-c3cc(OC)c(OC)c(OC)c3)cc12` reads 28.1% (inactive).
The result for `O=C(CN1CCN(c2ccccc2)CC1)Nc1ccc(F)cc1` reads -0.126% (inactive).
As to `COc1ccc(C)cc1S(=O)(=O)NCCc1ccccc1`, the inhibition was 22.2% (inactive).
As to `O=C(Nc1ccc(C(=O)NCc2ccccc2Cl)cc1)C1=CSCCO1`, the inhibition was -4.56% (inactive).
For `O=C1NC(Nc2nc3ccccc3s2)(C(F)(F)F)C(=O)N1C1CCCCC1` (centres undefined), the inhibition is 55.7% (active).
Regarding `Cc1ccc(N2C(=O)CC(Sc3ncn[nH]3)C2=O)cc1` (centres undefined), the inhibition is 30.2% (inactive).
For `Cc1cccc(NC(=O)c2sc3nc(N4CCOCC4)c4c(c3c2N)CCCC4)c1`, the inhibition is 32% (inactive).
Consider `CCc1cccc(C)c1NC(=O)COC(=O)CC1CCCC1`, for which the inhibition is 2.51% (inactive).
For the molecule `Cc1ccc(C(=O)N/N=C\c2cc(Br)c(Br)o2)cn1`, the inhibition is 3.87% (inactive).
Consider `COc1ccc(C(=O)C2CCCN(C(=O)c3ccc(OC)o3)C2)c(C)c1` (centres undefined), for which the inhibition is 20.5% (inactive).
Take `CCOCCCNC(=O)c1ccc(CS(=O)(=O)c2cccc(C(F)(F)F)c2)o1`: the inhibition is 6.36% (inactive).
The result for `CCOC(=O)C1=C(CSc2nccn2C)NC(=O)NC1c1ccc(OC)cc1` (centres undefined) reads 15.6% (inactive); that for `CC(C)(C)c1ccc(CN2C(=O)c3ccccc3S2(=O)=O)cc1`, 15% (inactive); that for `CNC(=S)NNC(=O)c1oc2nc(-c3ccccc3)cc(-c3ccco3)c2c1N`, 18.1% (inactive).
For the molecule `O=C(O)C(c1ccccc1)C1(O)CCCCC1` (centres undefined), the inhibition was 2.11% (inactive).
On to `COc1cc(C(=O)N(C)Cc2cccc(OC)c2OC)ccc1OCC(=O)Nc1cccc(C(F)(F)F)c1`, for which the inhibition is 20.8% (inactive).
Under `O=C(Nc1ccc(Br)cn1)c1ccc([N+](=O)[O-])o1` stands 66.6% (active).
As for `Cc1nc(SC(C)C)[nH]c(=O)c1Cc1ccccc1`, the inhibition was 18.7% (inactive).
Regarding `Cc1ccc(S(=O)(=O)N2CCN=C2SCc2c(F)cccc2Cl)cc1`, the inhibition is -8.21% (inactive).
Under `O=C(NC1CCCCCC1)c1cccnc1Sc1ccc(Cl)cc1` stands 17.4% (inactive); under `Cn1nc(C(F)(F)F)c(C(=O)Nc2cccc(C(F)(F)F)c2)c1SCc1ccc(Cl)cc1`, 36% (inactive); under `Cc1ncc([N+](=O)[O-])n1CCOC(=O)c1ccc(Br)cc1`, 4.67% (inactive).
Turning to `O=C1c2cccc3c([N+](=O)[O-])ccc(c23)C(=O)N1CC1CCCO1` (centres undefined), the inhibition is 71.2% (active).
The result for `CCc1noc(C)c1C(=O)Nc1nc2ccc(OC)cc2s1` reads 26.7% (inactive); that for `COc1cccc(NC(=O)CN2CCN(CC(=O)Nc3ccccc3Cl)CC2)c1`, 19.6% (inactive).
Under `O=C(N/N=C/c1cccnc1)c1ccc(NC(=O)c2ccc(F)cc2)cc1` stands -1.83% (inactive).
Turning to `O=C(c1ccccc1)N1CCC(CC2CC(c3ccc(Cl)cc3)=NO2)(C(=O)NCC2CCCCC2)CC1` (centres undefined), the inhibition is 41.2% (active).
For the molecule `Nc1cc(C(F)(F)F)ccc1N1CCOCC1`, the inhibition was 11.6% (inactive).
As for `COc1ccc(-c2cc(C3CCN(c4ncccc4[N+](=O)[O-])CC3)[nH]n2)cc1`, the inhibition was 49.2% (active).
The result for `NC(=O)C1=C[C@@H](c2ccc3c(c2)OCO3)C[C@@H](OCCCCO)O1` reads -9.86% (inactive); that for `O=C(NCCc1ccco1)c1nn(Cc2ccccc2)c(=O)c2ccccc12`, 14.5% (inactive); that for `S=c1[nH]nc(-c2ccncc2)n1/N=C/c1ccccc1Cl`, 13.5% (inactive).
Turning to `Cc1nc(N2CCCCC2)sc1C=O`, the inhibition is -8.24% (inactive).
For the molecule `Cc1ccnc2nc(C(=O)OCC(=O)N(CC(C)C)CC(C)C)nn12`, the inhibition was 13.2% (inactive).
As to `O=C(COc1cccc(F)c1)Oc1ccc(C(=O)c2ccccc2)cc1`, the inhibition was -0.003% (inactive).
As for `CCc1cccc(CC)c1NC(=S)Nc1ccc2cn[nH]c2c1`, the inhibition was 18.2% (inactive).
On to `Cn1c(SCC(=O)Nc2cccc(NC(=O)c3cccs3)c2)nnc1-c1ccncc1`, for which the inhibition is -9.32% (inactive).
Regarding `CCC(C)(C)n1nnnc1CN1CCN(c2nc3ccc(C)cc3cc2C#N)CC1`, the inhibition was 40.7% (active).
Consider `COc1ccc(NC(=O)CCCNC(=O)Cn2cnc3sc4c(c3c2=O)CCCC4)cc1OC`, for which the inhibition is -24.1% (inactive).
The result for `CC1CCc2sc3nc(N4CCN(CCO)CC4)n4ncnc4c3c2C1` (centres undefined) reads 40.6% (active).
`COc1cc(/C=C2/C(=O)ON=C2C)ccc1OCc1cccc(F)c1`: the inhibition was 9.41% (inactive).
Take `O=[N+]([O-])c1ccc(N/N=C2/CCCCC2c2ccccn2)c([N+](=O)[O-])c1` (centres undefined): the inhibition was 42% (active).
